Source: PubChem BioAssay AID623911 (Vanderbilt High Throughput Screening Facility, 2012)
Out of some 2,100 compounds screened, about 770 (37%) were called active.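 Rule for the calls: active = by-eye trace score of 1 for enhancers or -1 for inhibitors, so actives lie on both sides (some results past the limit were not filed as active); inactive = score 0, or 3 fluorescent, or 4 baseline rise.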 The list shows a part of the results.

biological target: G protein-activated inward rectifier potassium channel 2 (Homo sapiens) + G protein-activated inward rectifier potassium channel 1 (Homo sapiens) (UniProt P48051+P48549); assay: GIRK1/2 thallium flux modulators, retest, confirmation, cell-based, HEK293 rmGlu8/hGIRK1/2, FluoZin-2 (AID 623911); conditions: HEK293 rmGlu8/hGIRK1/2, thallium flux FluoZin-2; actives lie on both sides; glutamate co-added at its EC20 level
Sequence (P48051 whole entry, looked up): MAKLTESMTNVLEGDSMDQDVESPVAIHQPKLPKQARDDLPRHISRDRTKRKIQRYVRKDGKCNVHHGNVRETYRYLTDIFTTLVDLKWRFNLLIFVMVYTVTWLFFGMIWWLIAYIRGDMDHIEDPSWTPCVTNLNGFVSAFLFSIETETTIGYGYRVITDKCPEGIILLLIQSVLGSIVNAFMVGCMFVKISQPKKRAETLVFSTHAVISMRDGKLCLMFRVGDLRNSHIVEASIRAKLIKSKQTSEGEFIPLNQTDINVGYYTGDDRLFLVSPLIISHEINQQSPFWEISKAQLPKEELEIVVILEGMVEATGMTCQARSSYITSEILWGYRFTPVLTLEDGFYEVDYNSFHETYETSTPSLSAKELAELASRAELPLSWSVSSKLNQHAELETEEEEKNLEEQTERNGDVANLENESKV
Sequence (P48549 whole entry, looked up): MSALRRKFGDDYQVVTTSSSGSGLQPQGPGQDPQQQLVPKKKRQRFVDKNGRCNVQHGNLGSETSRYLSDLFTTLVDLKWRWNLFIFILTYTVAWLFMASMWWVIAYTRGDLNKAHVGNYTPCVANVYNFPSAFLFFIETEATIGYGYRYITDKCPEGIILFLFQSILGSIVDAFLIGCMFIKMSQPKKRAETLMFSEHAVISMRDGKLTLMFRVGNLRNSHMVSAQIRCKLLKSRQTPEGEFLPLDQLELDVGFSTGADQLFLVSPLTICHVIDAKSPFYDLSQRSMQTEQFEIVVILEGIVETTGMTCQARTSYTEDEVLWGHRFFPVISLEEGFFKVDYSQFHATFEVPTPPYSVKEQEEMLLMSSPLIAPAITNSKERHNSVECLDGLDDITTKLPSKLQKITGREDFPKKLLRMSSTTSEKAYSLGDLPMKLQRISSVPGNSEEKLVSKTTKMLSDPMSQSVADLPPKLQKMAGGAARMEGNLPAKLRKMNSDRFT

Manual score, active:
Clc1ccc2c(c1)C(N1CCNCC1)Cc1ccccc1S2 (stereo unspecified) -1
Cc1ccc(NC(=O)COC(=O)CCC(=O)c2ccc(Cl)cc2)cc1S(=O)(=O)N(C)C 1
CCCn1c(=N)c(C(=O)NCc2ccc3c(c2)OCO3)cc2c(=O)n3cccc(C)c3nc21 -1
c1ccc(-c2nnc3n2NC(c2ccc4c(c2)OCO4)S3)cc1 (stereo unspecified) 1
O=C(Nc1ccc2[nH]c(=S)sc2c1)c1ccccc1 1
CC(Nc1nc(N2CCCCC2)nc2ccccc12)c1ccccc1 (stereo unspecified) -1
CCOP(=O)(c1ccccc1)c1nc(-c2ccccc2C)oc1N1CCCCC1 (stereo unspecified) -1
CC1CCCCN1Cc1nc2c(c(=O)n(C)c(=O)n2C)n1CCc1ccccc1 (stereo unspecified) -1
Cc1cc(NC(=O)COc2ccc(Cl)cc2Cl)n(-c2ccccc2)n1 1
O=C(NN=C1c2ccccc2-c2ccccc21)c1cccc(Br)c1 1
O=C(NC(=S)Nc1ccc(N2CCCCC2)cc1)c1cccs1 1
CC1(C)Cc2c(sc3[nH]c(=S)n(Cc4ccccc4)c(=O)c23)CO1 1
CCCN1C(=O)/C(=C/c2ccc(C)s2)NC1=S 1
COc1ccccc1/C=C/C(=O)NC(=S)N(C)C1CCCCC1 1
O=C(NC(=S)N1CCN(Cc2ccc3c(c2)OCO3)CC1)c1cccc(Br)c1 1
COc1ccc(Cn2c(=S)[nH]c3ccsc3c2=O)cc1 1
O=C(Nc1cccc(Cl)c1)Nc1nccs1 1
CCCCN(C)C1=Nc2cccc3cccc1c23 -1
O=C(c1ccccc1Oc1ccccc1)N1CCN(c2ccccc2)CC1 -1
CCCCOC(=O)c1ccc(NC(=S)NC(=O)c2c(Cl)cnn2CC)cc1 1
CC(=O)c1sc(NC(=O)c2cc(-c3ccccc3)nn2-c2ccccc2)nc1C 1
CCOC(=O)C1(C(C)(C)CC)CC(CSc2nc3ccccc3[nH]2)OC1=O (stereo unspecified) -1
CC(C)n1c(NCc2c[nH]c3ccccc23)nc2ccccc21 -1
COC(=O)c1cc(CSc2nc3ccc(C)cc3[nH]2)oc1C -1
Cc1nc(NCCc2ccc(S(N)(=O)=O)cc2)c2c(C)c(C)sc2n1 1
Cc1cccc(NC(=S)NNC(=O)c2csc3c2CCCC3)c1 1
Cc1cc(NC(=O)CSc2nc(C3CC3)nc3sc(C)c(C)c23)no1 1
O=S(=O)(Nc1cc(Cl)ccc1N1CCCCC1)c1cccs1 -1
c1ccc2c(NC3CCCC3)nnc(NC3CCCC3)c2c1 -1
CCn1c(=S)[nH]c2nc3c(cc2c1=O)CCCC3 1
CCOC(=O)c1sc(NC(=S)NC(=O)c2ccco2)nc1C 1
C/C(=N\NC(=O)c1cccc(F)c1)c1ccc(Br)s1 1
Cc1ccccc1OCC(=O)Nc1ccccc1N1CCOCC1 -1
Cc1nn2c(NCCCN(C)C)c3c(nc2c1-c1ccccc1)CCC3 -1
COC(=O)c1ccc(CSc2ccc3nnc(-c4ccccc4)n3n2)o1 -1

Manual score, inactive:
COC(=O)COn1c(SC(C)C)nc2ccccc2c1=O 0
CCCCn1c(NC(=O)c2ccccc2Cl)c(C#N)c2nc3ccccc3nc21 -0.5
COc1cccc(NC(=O)NC2(C(F)(F)F)Oc3ccccc3O2)c1 0
CN(C1CCCCC1)S(=O)(=O)c1ccc(NC(=S)NC(=O)c2cccs2)cc1 0
CC(C)CNC(=S)NC(=O)c1ccccc1Cl 0
CN1CCN(C(=O)c2sc(=S)n(-c3ccccc3)c2N)CC1 0
O=C(O)CN=C(NS(=O)(=O)c1ccccc1)c1ccccc1 0
COc1ccccc1NC(=O)COc1ccc(Br)cc1CO 0
CC(C)N(CCn1c(=S)[nH]c2ccccc2c1=O)C(C)C 0
CC/C(=N\NC(=S)Nc1cc(C)ccc1C)c1ccc(OC(F)F)cc1 0
Cc1ccc(NC2=NC(=S)N(CC#N)C23CCCCC3)cc1 0
NC(=O)CSc1ncnc2c1cnn2Cc1ccccc1 0
S=C1Nc2cc(Cl)ccc2Sc2ccccc21 0.5
CN(c1ccc(OCC(=O)OCC(=O)Nc2ccccc2F)cc1)S(=O)(=O)c1cccs1 0
CC(C)CC(=O)Nc1ccccc1-c1nnn(CC(=O)N2CCc3ccccc3C2)n1 0
O=C(c1cccc(F)c1)N1CCN(Cc2ccco2)CC1 0
CC(C)Oc1ccc(C2CC(=O)N(c3ccccc3)C2=O)cc1 (stereo unspecified) 0
NS(=O)(=O)c1ccc(S(=O)(=O)N2CCCC2)cc1 0
Cc1cc(N2CCC(C)CC2)n2ncc(-c3ccccc3)c2n1 0
O=C1OCCC1Sc1nc2cc(Cl)ccc2n1Cc1ccccc1 (stereo unspecified) 0
COc1cc(OC)cc(C(=O)NC(=S)NCCc2ccccc2)c1 0
COc1ccc(/C=C/c2nc3sc4c(c3c(=O)o2)CCC4)cc1 3
C=COCCNC(=O)Nc1ccc(Cl)c(Cl)c1 0.5
COc1ccc(-c2onc(C)c2-c2ccc(C(=O)OC(C)C)o2)c(O)c1 0
SC(COCc1ccccc1)CN1CCN(Cc2ccc3c(c2)OCO3)CC1 (stereo unspecified) -0.5
CC(/C=N/n1c(-c2ccco2)n[nH]c1=S)=C\c1ccccc1 0
CC(C)(C)c1ccc(-c2n[nH]c(=S)n2C2CCCC2)cc1 0
O=C(COc1ccc(Cl)cc1Cl)NNC(=S)Nc1ccc(F)cc1 0
Oc1ccc2ccccc2c1N=Nc1ccccn1 0
CCOC(=O)C1=C(C)NC2=C(C(=O)C(C(=O)OCC)C(c3cccc(OC)c3)C2)C1c1ccccn1 (stereo unspecified) 0
Cc1cccc(-n2c(O)c(/C=N/NC(=O)c3ccccc3Cl)c3ccccc3c2=O)n1 0
Clc1ccc2[nH]c3c(NCC4CCCO4)ncnc3c2c1 (stereo unspecified) 0
O=C(Nc1ccc2oc(-c3ccncc3)nc2c1)c1c(F)c(F)c(F)c(F)c1F 0
Cc1ccc(S(=O)(=O)n2cnc3cc([N+](=O)[O-])ccc32)cc1C 0
CC(C)(C)NC(=O)C(c1ccncc1)N(C(=O)c1csnn1)c1ccccc1 (stereo unspecified) 0
CCc1nc(SCC(=O)Nc2nnc(CC)s2)c2c(C)c(C)sc2n1 0
CNC(=S)N/N=C/c1ccc(C(C)C)cc1 0
O=C(CSc1nc(-c2ccccc2)cc(C(F)(F)F)n1)NCCN1CCOCC1 0
COc1ccc(C(=O)NC(=S)NC(C)C)cc1Br 0.5
CCCCn1c(=O)nc2n(-c3ccccc3)c3ccccc3cc-2c1=O 0
COc1ccc2nc(N=Nc3ccc(O)c4ccccc34)sc2c1 0
O=C(Nc1nnc(-c2ccc(Cl)cc2)o1)c1ccc(N2C(=O)CCC2=O)cc1 0
Nc1nc(Nc2ccccc2)nc(NCc2ccco2)c1[N+](=O)[O-] 0
Cc1ccccc1C(=O)N/N=C/c1ccc([N+](=O)[O-])s1 0
COc1ccccc1C(=O)NNC(=S)NC(=O)c1sc2ccccc2c1Cl 0.5
O=C(N/N=C/c1ccc2cccc(OCc3ccccc3)c2n1)c1ccc(Br)cc1 0.5
CCOC(=O)c1cc2n(c1N)-c1ccccc1C2=O 3
CCC(C)(C)NC(=O)C(c1ccc(F)cc1)N(Cc1ccco1)C(=O)c1cnccn1 (stereo unspecified) 0
Cc1c(C(=O)O)c(=S)sn1CCOc1ccccc1 0
CCCCOC(=O)c1ccc(NC(=S)NC(=O)c2c(Cl)cnn2C)cc1 0
CCOC(=O)C(C)Oc1ccc2c(CC)cc(=O)oc2c1C (stereo unspecified) 0
O=C(COC(=O)CCC1CCCC1)Nc1nc2c(F)c(F)c(F)cc2s1 0.5
CCOc1ccccc1N1CCN(C(=S)NC(=O)C23CC4CC(CC(C4)C2)C3)CC1 0
Cc1ccc2c(CC(=O)NC3CCCc4ccccc43)coc2c1 (stereo unspecified) 0
CCn1c(=O)cc(OCC(=O)Nc2cccc(C)n2)c2ccccc21 0
COc1ccc(C(=S)Nc2ccc(N(C)C)cc2)cc1 0
O=C(CN1CCCCC1)Nc1cccc(Oc2ccccc2)c1 0
O=C(NCc1cccs1)c1cccnc1C(=O)O 0
Cc1cccc2cc(/C=C3\N=C(c4ccccc4)OC3=O)c(N3CCOCC3)nc12 3
CCOC(=O)Cn1c(=O)oc2cc(S(=O)(=O)NCCCc3ccccc3)ccc21 0
O=C(Nc1nnc(SCc2ccc(F)cc2)s1)C1CC(=O)N(c2ccc3c(c2)OCCO3)C1 (stereo unspecified) 0
CCOc1cc(/C=N/NC(=O)CNc2cccc(C)c2)ccc1OC(=O)c1ccccc1 0
CCOC(=O)/C(=C/C=C1\Sc2ccccc2N1CC)C(C)=O 3
O=C(c1ccc(-c2ccccc2)cc1)N1CCN(c2ncccn2)CC1 0
Cc1[nH]c2ccccc2c1CN1CCc2ccccc2C1 0
CCCCn1c(-c2csc(C(C)C)c2)n[nH]c1=S 0
O=C(Cc1cccs1)Nc1cccnc1 0
Cc1occc1C(=O)Nc1cccc(C(F)(F)F)c1 0
C/C(=N\NC(=O)c1ccccc1)c1nc2ccccc2n1C 0
CC1(C)CC(=S)Nc2ccccc2S1 0
Cc1ccccc1C(=O)NC(=S)Nc1ccc(Oc2ccc(Cl)cc2)cc1 0
